# Most compounds without a hit are left out; they make up all but 7.3% or so of the library.
# ELG1 genotox – inducers of genotoxicity in HEK293T ELG1-luciferase cells; HEK293T ELG1-luciferase reporter, luminescence, 16 h; Potency, µM (highest dose often 46 µM), without a hit: top-dose activity change, positive = activation, hits mostly activators; actives 1.3% (n = 330,000); AID 504466; also: % of control where 0% means no effect; nearly all actives have a fitted effect of over 60% in size
#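 Genotoxic stress is detected as increased luminescence from luciferase-tagged ELG1 in HEK293T cells, measured with ONE-Glo after a 16 hr treatment at 37 °C.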
# KinaseGlo FLuc – Kinase-Glo luciferase inhibition (counter-screen); Q27757; Kinase-Glo luciferase, ATP luminescence, 8 min; Potency, µM (doses to about 38.3 µM), for inactives: at the top dose activity change, negative = inhibition, most hits filed as inhibitors; actives 0.28% (n = 200,000); also: % is scaled to controls: 0 for no effect and ±100 for the full control effect; nearly all actives have a fitted effect of over 60% in size
#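 Compounds were added to a substrate mix at pH 7.2 (50 mM imidazole, 10 uM ATP, within the enzyme's linear range), followed by Kinase-Glo detection reagent; luminescence was measured after 8 minutes at ambient temperature.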
# Rab9 promoter act – Rab9 promoter activation; AID 485297; actives 2.8% (n = 320,000); Huh7 Rab9 promoter-luciferase reporter, luminescence, 24 h; Potency, µM (titrated, usually from 9.22 µM), for inactives: at the top dose activation, negative = inhibition, usual class: activators; also: % of control where 0% means no effect; nearly all actives have a fitted effect of over 60% in size
#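 Cell-based reporter: Huh7 stable for Rab9 promoter-driven luciferase, plated in reduced-serum medium with 10% FBS at 1500 cells/well, compound-treated 24 h at 37 °C, luminescence read after 10 min reagent.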
# NPC1 prom act – NPC1 promoter activation; Huh7 NPC1 promoter luciferase reporter, 24 h; AID 485313; Potency, µM (highest dose often 9.22 µM), for inactives: at the top dose activation, hits mostly activators; actives 2.4% (n = 320,000); also: % of control where 0% means no effect; nearly all actives have a fitted effect of over 60% in size
#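 Huh7 cells stably carrying NPC1 promoter–luciferase, plated in Opti-MEM with 10% FBS for 2 h, were exposed to compound in DMSO for 24 h at 37 °C; luciferase reagent was added for 10 min and luminescence read.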
# FLuc modulator – counter-screen for miR-21 project: firefly luciferase inhibitors or activators | P08659 | purified FLuc, Km substrates, luminescence inhibition | Potency, µM (highest dose often 57.5 µM), without a hit: at the top dose activity change, negative = inhibition, most hits filed as inhibitors | actives 6.9% (n = 360,000) | AID 588342;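 also: plate controls were vehicle for no effect and reference inhibitor for full effect; nearly all actives have a fitted effect of over 55% in size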
# Target sequence (P08659 whole entry, looked up): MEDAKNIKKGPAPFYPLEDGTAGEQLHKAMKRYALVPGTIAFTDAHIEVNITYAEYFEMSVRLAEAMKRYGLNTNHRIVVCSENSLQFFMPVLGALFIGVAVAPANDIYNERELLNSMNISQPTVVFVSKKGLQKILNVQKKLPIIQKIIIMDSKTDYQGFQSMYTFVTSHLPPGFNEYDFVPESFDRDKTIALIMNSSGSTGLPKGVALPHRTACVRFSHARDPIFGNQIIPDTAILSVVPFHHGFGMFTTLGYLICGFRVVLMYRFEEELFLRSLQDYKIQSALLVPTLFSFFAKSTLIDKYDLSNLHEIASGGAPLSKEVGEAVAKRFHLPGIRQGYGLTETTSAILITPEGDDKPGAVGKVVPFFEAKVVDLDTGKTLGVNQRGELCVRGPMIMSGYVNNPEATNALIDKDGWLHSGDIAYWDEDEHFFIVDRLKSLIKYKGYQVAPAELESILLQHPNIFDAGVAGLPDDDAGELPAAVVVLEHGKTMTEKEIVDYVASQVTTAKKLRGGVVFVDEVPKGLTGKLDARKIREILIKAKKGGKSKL
#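 Biochemical qHTS of compounds, final roughly 60 µM downward over six points, against 10 nM purified firefly luciferase using Km concentrations of substrates (10 uM D-luciferin, 10 uM ATP) in Tris acetate pH 7.5 buffer; luminescence output.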
# SMN2 splice enh – increases expression of the SMN2 splice variant; Potency, µM (series often up to 46.1 µM), inactives show top-dose activity change, positive = activation, actives largely listed as activators; HEK293 SMN2-luciferase splicing reporter, luminescence, 30-36 h; AID 1458; actives 2.8% (n = 210,000); also: % of control where 0% means no effect; nearly all actives have a fitted effect of over 55% in size
#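 qHTS luciferase splicing reporter: luminescence rises when SMN2 exon 7 is included in transfected HEK293 cells. Compound exposure lasted 30-36 h at 37C, with 4.5 mM final sodium butyrate as control, followed by a ONE-Glo read.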
# Active calls of the source: *; ? = inconclusive; · = not tested or not shown; [ ] = dose if it differs, or a comment. Calls follow the shape of the dose curve; as a rule, active = well fitted curve in the direction sought with a large enough effect; inconclusive = small, poorly fitted or top-dose-only effect, or another doubt; inactive = no such curve, though single readings can be large; an effect the other way counts as inactive or inconclusive. Potency is read from the fitted curve at half-maximal effect.
SMILES,ELG1 genotox,KinaseGlo FLuc,Rab9 promoter act,NPC1 prom act,FLuc modulator,SMN2 splice enh
Cc1c(/C(O)=C2\C(=O)C(=O)N(CCN(C)C)C2c2ccco2)cnn1-c1ccccc1 (stereo not given),9.2µM*,1%,?,?,27µM*,-5%
O=C(Nc1ccc(S(=O)(=O)N2CCc3ccccc32)cc1)c1ccc2c(c1)OCO2,23µM*,7%,-11%,6%,-13%,-31%
O=C(CNC(=O)c1ccc2c(c1)OCCO2)N/N=C/c1ccc(O)cc1O,1%,0%,2%,-2%,-14%,7%
O=c1[nH]c2ccccc2nc1/C=C/c1ccc(F)cc1,21%,·,4µM*,3.2µM*,2.4µM*,·
N/C(=N\OC(=O)C12CC3CC(CC(C3)C1)C2)c1cccnc1,3%,0%,7%,9%,15µM*,24%
CCOC(=O)Nc1ccc2c(c1)N(C(=O)N1CCN(C)CC1)c1ccccc1CC2,16%,-16%,-6%,-1%,?,·
O=C1OCCC1Sc1nnc(-c2ccco2)o1 (stereo not given),2%,0%,7%,0%,-2%,-1%
COc1ccc(NC2=Nc3cccc4cccc2c34)cc1,11%,-1%,-2%,-2%,13µM*,-11%[1.84 µM]
CC(C)c1ccc(/C=C/C(=O)NC2=NCCS2)cc1,?,5%,0.32µM*,0.32µM*,1.3µM*,1.8µM*
Cn1c(=O)c2c(nc(Oc3ccccc3Br)n2C)n(C)c1=O,-13%,·,1%,1%,4%,·
O=C(NCc1nc2ccccc2[nH]1)c1ccc([N+](=O)[O-])cc1,-11%,-2%,2%,-3%,3%,-5%
CCOc1ccc(NC(=O)c2ccc(CNc3c(N4CCCC4)c(=O)c3=O)cc2)cc1,4%,·,6%,-4%,13µM*,·
COc1ccc(Nc2nc(-c3cccc(OC)c3O)nc3ccccc23)cc1,-5%,·,13%,?,3.8µM*,·
CCOC(=O)c1cccc(NC(=O)c2cnc3ccccc3n2)c1,24%,·,2µM*,?,17µM*,·
O=C(CNC(=O)c1ccc2c(c1)OCO2)Nc1cccc(Br)c1,1%,·,-2%,-2%,1%,·
CC1(C)Cn2c(nnc2-c2ccccc2)S1,0%,-4%,-5%,1%,2%,1%
OCCNC(=S)Nc1cccc(Cl)c1Cl,-1%,·,-2%,0%,1%,·
Cc1cccc(NC(=O)c2cc(NC(=O)C3CCCCC3C(=O)O)ccc2N2CCOCC2)c1 (stereo not given),0%,·,23%,16%,21µM*,·
Cc1ccc(S(=O)(=O)NCCC(=O)Nc2nnc(C3CC3)s2)cc1C,0%,1%,0%,-5%,7%,13%
COc1cccc(-n2c(=O)c3sc4ccccc4c3n(Cc3c(F)cccc3Cl)c2=O)c1,·,·,·,·,3%,5%
CC(C)(C)C(=O)CSc1nc2ncc(Br)cc2[nH]1,0%,·,0%,3%,19µM*,·
C/C(=N\NS(=O)(=O)c1ccc([N+](=O)[O-])cc1)c1ccc(NC(=O)c2ccco2)cc1,?,-4%,5%,11%,?,18µM*
CC(C)(C)NC(=O)NC(=O)COC(=O)COc1ccc(Cl)cc1Cl,2%,-1%,-2%,-1%,-19%,-5%
O=C(Oc1ccccc1)c1cc2ccccc2oc1=O,2%,-7%,-5%,1%,15µM*,0%
CCCOc1ccc(-c2cc(C(=O)NCC3CCCO3)c3ccccc3n2)cc1 (stereo not given),-10%,-2%,20%,12%,3µM*,9%
SMILES,ELG1 genotox,KinaseGlo FLuc,Rab9 promoter act,NPC1 prom act,FLuc modulator,SMN2 splice enh
CC(C)CC(=O)Nc1cc2nn(-c3ccccc3)nc2cc1Cl,4.6µM*,16%,1.4µM*,1.8µM*,1.5µM*,?
O=C(c1cc(-c2cccs2)on1)N1CCc2ccccc2C1,6%,3%,2%,-3%,19µM*,0%
COc1ccc(C(=O)/C=C2/Sc3cc4c(cc3N2C)OCO4)cc1,?,·,?,17%,?,·
COc1cccc(NC(=O)c2ccc[n+](C)c2)c1,-2%,·,-6%,-4%,7%,·
Cc1cc(Nc2cnc3ccccc3n2)n(-c2ccccc2)n1,-3%,-1%,-1%,-1%,?,-23%
COc1ccc(C(=O)C2CCCN(Cc3cc(C)c(O)c(C)c3)C2)c(OC)c1 (stereo not given),-3%,·,-7%,-9%,-1%,·
O=C(CNc1ccccc1Cl)c1ccc(Br)cc1,-13%,·,1%,0%,17µM*,·
CCN1CCN(c2cc3c(nn2)Oc2ccccc2N3C)CC1,?,-2%,?,29%,17µM*,16µM*
O=C(CSc1n[nH]c(=O)n1Cc1ccco1)c1ccc(F)cc1,-4%,·,11%,-2%,-2%,·
CN(C)c1cnn(-c2ccccc2)c(=O)c1Cl,16%,1%,13%,13%,?,21%
Cc1ccc(NC(=O)Cn2nc(Cc3ccncc3)c3ccccc3c2=O)c(Cl)c1,·,·,·,·,7%,-11%
O=C(COC(=O)CSCc1ccccc1)NCc1ccccc1,-1%,-1%,-5%,2%,2%,-2%
Cc1ccc(NC(=O)N2CCc3ccccc3C2)cc1,8.2µM*,-2%,3.5µM*,2.8µM*,12µM*,11µM*
C=CCNc1nc(-c2ccc([N+](=O)[O-])cc2)cs1,21µM*,-3%,3.5µM*,?,3µM*,?
COC(=O)CSc1ncnc2c1sc1nc3c(cc12)COC(C)(C)C3,-9%,0%,?,25%,?,22%
Cc1cccc(-n2c(CCCN3C(=O)c4ccccc4C3=O)nc3ccccc3c2=O)n1,23µM*,-1%,14%,-2%,7%,0%
Fc1ccc(Nc2ccc3ccccc3n2)c(F)c1,0.82µM*,?,0.13µM*,0.4µM*,0.76µM*,5µM*
Cc1cccc(/C=N/NC(=O)c2ccccc2OCc2cccc(Br)c2)n1,-4%,·,0%,15%,19µM*,·
CCCC(=O)Nc1ccc2c(c1)nc1n2CCOC1,6%,11%,4%,4%,-2%,-19%
CCc1[nH]nc2c1C1(C(=O)N(Cc3ccccc3)c3ccccc31)C(C#N)=C(N)O2 (stereo not given),-3%,0%,-5%,0%,0%,?
CC1CCc2sc(C(=O)NNC(=S)NC3CC3)cc2C1 (stereo not given),2%,·,1.1µM*,?,-16%,·
COc1cc(CCNC(=O)c2ccccc2NC(=O)C2=C(C)OCCS2)cc(OC)c1OC,-13%,·,-5%,-3%,?,·
COc1ccc(-c2cc(C(F)(F)F)n3nc(C(=O)N4CCCCC4)cc3n2)cc1,-6%,-5%,-2%,2%,?,-10%
NC(=O)Nc1ccc(C(=O)OCC(=O)Nc2sccc2C(N)=O)cc1,1%,·,1%,-7%,?,·
CN(Cc1cccnc1)C(=O)c1ccc2nc(Cc3ccccc3F)oc2c1,1%[9.26 µM],·,?,27%,24µM*,·
COc1ccc(Cl)cc1C(=O)O/N=C(\N)c1ccncc1,7%,·,20%,27%,-4%,·

# Assay outcomes: PubChem, National Center for Advancing Translational Sciences (NCATS)
